Drawing on PubChem BioAssay (Tox21), this text covers Potency, outcome and max activation for seven compounds.

Values without a mark were called inactive. Records with an inconclusive call do not appear. Calls of active or inactive are those of the source. Unless noted, calls follow the shape of the dose curve; as a rule, active = well fitted curve in the direction sought with a large enough effect in the repeat runs; inconclusive = weak or mixed curves; inactive = no such curve, though single readings can be large; an effect the other way counts as inactive or inconclusive.

Assay [1] in a line: qHTS assay to identify small molecule agonists of the estrogen receptor alpha (ER-alpha) signaling pathway in the presence of an antagonist - cell viability counter screen (AID 1259386).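 Also: cells exposed to compounds for 22 h at 37 °C before the viability read; nearly all actives have a fitted effect of over 30% in size.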 Also: potency is read from the fitted curve at half-maximal effect. The gist of the method: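 Cells are starved of estrogens for 5 days in charcoal-stripped serum, seeded for 24hr and co-treated with ICI-182,780 (10.0nM final) and test compounds. After 22hr at 37C, viability is read as CellTiter-Fluor fluorescence.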

The target in assay [2] is Progesterone receptor (Homo sapiens) (UniProt P06401). The assay is described as follows: qHTS assay to identify small molecule agonists of the progesterone receptor (PR) signaling pathway (AID 1346784; calls by dose curve; also: nearly all actives have a fitted effect of over 30% in size). The procedure, abridged: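 Cells (PR-UAS-bla HEK 293T, GripTite) were plated in assay medium containing 2% charcoal-stripped FBS and incubated 6 hr. Test compounds in DMSO were added for 16 hr at 37C. FRET substrate was then loaded for 2 hr at room temperature before fluorescence reading.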

The target is the same in assay [3]. The experiment in a line: qHTS assay to identify small molecule antagonists of the progesterone receptor (PR) signaling pathway (AID 1346795; active = well fitted inhibition curve with a large enough effect in the signal ratio in the repeat runs, not every such curve was filed as active; the % refers to the signal ratio; also: potency is read from the fitted curve at half-maximal effect). The gist of the method: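 Antagonist mode: compounds tested against 1 nM (final) promegestone stimulation in HEK293T cells expressing PR-UAS-bla reporter, 16 hr at 37C, 5% CO2; beta-lactamase activity detected via B/G FRET substrate after 2 hr at room temperature.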

Assay [4] is described as follows: qHTS assay to identify small molecule antagonists of the progesterone receptor (PR) signaling pathway - cell viability counter screen (AID 1346798). Also: series mostly up to about 92 µM; nearly all actives have a fitted effect of over 50% in size. The gist of the method:
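Counter screen for cytotoxicity: viability of PR-UAS-bla HEK293T cells was measured with CellTiter-Glo luminescence following 16 hr compound exposure in the presence of R5020.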

Assay [5] can be described thus: qHTS assay to identify small molecule agonists of the progesterone receptor (PR) signaling pathway - cell viability counter screen (AID 1346799; calls by dose curve; also: nearly all actives have a fitted effect of over 45% in size). The gist of the method:
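Cells (PR-UAS-bla HEK293T) are plated at 3,000/well in 2% charcoal-stripped FBS medium, rested 6 hr, dosed and incubated 16 hr at 37C. CellTiter-Glo is then added and luminescence measured after 30 min at room temperature.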

Assay [6] is described as follows: qHTS assay to identify small molecule antagonists of the TGF-beta/Smad signaling pathway - cell viability counter screen (AID 1346824). Also: nearly all actives have a fitted effect of over 50% in size. The gist of the method:
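SBE-bla HEK 293T cells, incubated overnight, then compound plus 0.25 ng/mL TGF-beta1 (stock added) for 5 hr at 37 C. Viability was read in the same wells by CellTiter-Glo luminescence after 30 min at room temperature.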

The nature of assay [7]: qHTS assay to identify small molecule agonists of the TGF-beta/Smad signaling pathway - cell viability counter screen (AID 1346829). Also: top concentration of the series differs between compounds; nearly all actives have a fitted effect of over 45% in size. The gist of the method: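 Tox21 qHTS format: SBE-bla HEK 293T cells treated with DMSO-dissolved compounds for 5 hr; CellTiter-Glo luminescence after 30 min at room temperature.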
A short description of assay [8]: qHTS assay to identify small molecule agonists of the TGF-beta/Smad signaling pathway (AID 1346859; active = well fitted activation curve with a large enough effect in the signal ratio in the repeat runs, not every such curve was filed as active; the % refers to the signal ratio; also: series mostly up to about 77 µM). The gist of the method:
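Reporter line: HEK 293T with stably integrated SBE-controlled beta-lactamase. Compound exposure lasts 5 hr at 37 C and 5% CO2; substrate loading follows for 2 hr at room temperature, with emission read at 460 and 530 nm.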

For assay [9], the target named is Thyrotropin-releasing hormone receptor (Homo sapiens) (UniProt P34981). The experiment in a line: qHTS assay to identify small molecule antagonists of the thyrotropin-releasing hormone receptor (TRHR) signaling pathway (AID 1346877; active = well fitted inhibition curve with a large enough effect in the repeat runs, not every such curve was filed as active; also: series mostly up to about 51 µM). The gist of the method:
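Cells (TRHR-HEK293) are plated and kept 18 h at 37 °C/5% CO2. A calcium-sensitive dye is added for 2 h, compound follows for 5 min at room temperature, and TRH is then given at 1 nM final.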

For assay [10] the target is unchanged. The assay is described as follows: qHTS assay to identify small molecule agonists of the thyrotropin-releasing hormone receptor (TRHR) signaling pathway (AID 1346891; calls by dose curve;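 also: HEK293 cells expressing TRHR with calcium dye readout; series mostly up to about 58 µM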). The procedure, abridged:
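Cells: TRHR-Hek293, seeded and incubated 18 h. Dye loading: 2 h at 37 °C. Compound added from DMSO stock by pin tool. Read-out: kinetic calcium fluorescence over 3 min.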

Assay [11] can be described thus: Human pregnane X receptor (PXR) small molecule agonists, qHTS cell viability counter screen (AID 1346977). Also: nearly all actives have a fitted effect of over 50% in size. Also: potency is read from the fitted curve at half-maximal effect. The procedure, abridged: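 Cytotoxicity counter screen run in the same wells as the PXR luciferase assay, using PXR-Luc HepG2 cells in charcoal-stripped serum medium. Viability: CellTiter-Fluor fluorescence after 24hr compound treatment.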
Assay [12] in a line: Caspase-3/7 induction in HepG2 cells by small molecules, qHTS assay (AID 1346978). Also: nearly all actives have a fitted effect of over 15% in size. The procedure, abridged:
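Wild-type HepG2 cells, 2,000/well, settled 5 hr at 37 C and 5% CO2, then compound-treated for 17 hr; caspase-3/7 activity read by luminescent Caspase-Glo 3/7 after 30 min at room temperature.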

A short description of assay [13]: Caspase-3/7 induction in CHO-K1 cells by small molecules, qHTS cell viability counter screen (AID 1346979). Also: nearly all actives have a fitted effect of over 35% in size. Also: potency is read from the fitted curve at half-maximal effect. The gist of the method:
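Cytotoxicity counter screen run in parallel with the caspase-3/7 assay: CHO-K1 cells, 16hr compound treatment at 37C, then CellTiter-Fluor for 1hr before fluorescence reading.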

The nature of assay [14]: Caspase-3/7 induction in CHO-K1 cells by small molecules, qHTS assay (AID 1346980). Also: nearly all actives have a fitted effect of over 15% in size. The procedure, abridged:
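Wild-type CHO-K1 cells exposed to compounds for 17hr at 37 C, 5% CO2. Caspase-3/7 activity then measured by Caspase-Glo 3/7 luminescence after 30min at room temperature.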

The nature of assay [15]: Caspase-3/7 induction in HepG2 cells by small molecules, qHTS cell viability counter screen (AID 1346981). Also: nearly all actives have a fitted effect of over 30% in size. Also: potency is read from the fitted curve at half-maximal effect. The procedure, abridged:
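Steps: seed 2,000 HepG2 cells per well; incubate 5 hr at 37 C; pin-add compounds in DMSO; incubate 16 hr; add CellTiter-Fluor; after 1 hr at 37 C and 5% CO2, read fluorescence.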

Assay [16] addresses Nuclear receptor subfamily 1 group I member 2 (Homo sapiens) (UniProt O75469). The assay is described as follows: Human pregnane X receptor (PXR) small molecule agonists, qHTS assay (AID 1346982). Also: nearly all actives have a fitted effect of over 35% in size. Also: potency is read from the fitted curve at half-maximal effect. The procedure, abridged: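 Agonist mode qHTS: PXR-Luc HepG2 cells plated 5 hr before DMSO-dissolved compounds were pinned in, cultured 24 hr at 37 C, 5% CO2; ONE-Glo luminescence readout.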

Assay [17] concerns the target Cytochrome P450 2D6 (Homo sapiens) (UniProt P10635). The experiment in a line: Cytochrome P450 Family 2 Subfamily D Member 6 (CYP2D6) small molecule antagonists: luciferase reporter qHTS assay (AID 1671196). Also: nearly all actives have a fitted effect of over 50% in size. Also: potency is read from the fitted curve at half-maximal effect. The procedure, abridged: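 P450-Glo format: CYP2D6 converts a proluciferin substrate to luciferin in an NADPH-driven reaction lasting 1 h at room temperature. Light output, proportional to CYP2D6 activity, reflects interference by test chemicals.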

For assay [18], the target named is Nuclear receptor subfamily 1 group I member 2 (Rattus norvegicus) (UniProt Q9R1A7). The experiment in a line: Rat pregnane X receptor (rPXR) activation by small molecules, qHTS assay (AID 1346983). Also: nearly all actives have a fitted effect of over 20% in size. The settings on record: rPXR luciferase reporter cells, One-Glo luminescence, 24 h; hits give high values. The procedure, abridged:
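Cell-based rPXR activation assay: rPXR cells, 2,000 per well, rested 5hr at 37 C, then exposed to compounds in DMSO for 24 hr at 37 C. Luciferase activity read by One-Glo luminescence after 30 min at room temperature.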

Assay [19] addresses Nuclear receptor subfamily 1 group I member 2 (Homo sapiens) (UniProt O75469). The experiment in a line: CYP3A4 induction through human pregnane X receptor (PXR) by small molecules, qHTS assay (AID 1346984). Also: nearly all actives have a fitted effect of over 40% in size. The gist of the method: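 Steps: seed DPX-2 cells, 5 hr at 37C; pin-transfer compounds; 24 hr at 37C; add Luciferin-IPA (3uM final), 3 hr at 37C; add One-Glo, 30 min RT; read luminescence.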

Assay [20] shares this target. The assay is described as follows: Human pregnane X receptor (PXR) activation by small molecules, qHTS assay (AID 1346985). Also: nearly all actives have a fitted effect of over 40% in size. The procedure, abridged:
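DPX-2 cells (HepG2 co-transfected with a PXR response element and a CYP3A4-promoter luciferase construct) were seeded at 2,000 per well, rested 5 hr at 37C, then exposed to DMSO-dissolved compounds for 24 hr. Activation was read as luciferase luminescence.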
% is scaled to controls: 0 for no effect and ±100 for the full control effect.

Sequence of Nuclear receptor subfamily 1 group I member 2 (Homo sapiens) (O75469 whole entry, looked up): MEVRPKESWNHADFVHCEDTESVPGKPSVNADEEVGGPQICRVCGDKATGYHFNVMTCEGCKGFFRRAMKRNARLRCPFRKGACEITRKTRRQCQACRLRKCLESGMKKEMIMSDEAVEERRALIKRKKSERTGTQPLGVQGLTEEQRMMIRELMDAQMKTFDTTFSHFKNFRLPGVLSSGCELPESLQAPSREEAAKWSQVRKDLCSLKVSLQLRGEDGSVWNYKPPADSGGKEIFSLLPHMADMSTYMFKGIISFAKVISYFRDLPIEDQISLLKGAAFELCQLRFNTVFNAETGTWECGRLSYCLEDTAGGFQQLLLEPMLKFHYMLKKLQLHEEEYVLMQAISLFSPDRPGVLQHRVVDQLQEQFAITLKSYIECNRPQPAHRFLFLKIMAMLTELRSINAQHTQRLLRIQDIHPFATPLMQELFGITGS
Sequence of Progesterone receptor (Homo sapiens) (P06401 whole entry, looked up): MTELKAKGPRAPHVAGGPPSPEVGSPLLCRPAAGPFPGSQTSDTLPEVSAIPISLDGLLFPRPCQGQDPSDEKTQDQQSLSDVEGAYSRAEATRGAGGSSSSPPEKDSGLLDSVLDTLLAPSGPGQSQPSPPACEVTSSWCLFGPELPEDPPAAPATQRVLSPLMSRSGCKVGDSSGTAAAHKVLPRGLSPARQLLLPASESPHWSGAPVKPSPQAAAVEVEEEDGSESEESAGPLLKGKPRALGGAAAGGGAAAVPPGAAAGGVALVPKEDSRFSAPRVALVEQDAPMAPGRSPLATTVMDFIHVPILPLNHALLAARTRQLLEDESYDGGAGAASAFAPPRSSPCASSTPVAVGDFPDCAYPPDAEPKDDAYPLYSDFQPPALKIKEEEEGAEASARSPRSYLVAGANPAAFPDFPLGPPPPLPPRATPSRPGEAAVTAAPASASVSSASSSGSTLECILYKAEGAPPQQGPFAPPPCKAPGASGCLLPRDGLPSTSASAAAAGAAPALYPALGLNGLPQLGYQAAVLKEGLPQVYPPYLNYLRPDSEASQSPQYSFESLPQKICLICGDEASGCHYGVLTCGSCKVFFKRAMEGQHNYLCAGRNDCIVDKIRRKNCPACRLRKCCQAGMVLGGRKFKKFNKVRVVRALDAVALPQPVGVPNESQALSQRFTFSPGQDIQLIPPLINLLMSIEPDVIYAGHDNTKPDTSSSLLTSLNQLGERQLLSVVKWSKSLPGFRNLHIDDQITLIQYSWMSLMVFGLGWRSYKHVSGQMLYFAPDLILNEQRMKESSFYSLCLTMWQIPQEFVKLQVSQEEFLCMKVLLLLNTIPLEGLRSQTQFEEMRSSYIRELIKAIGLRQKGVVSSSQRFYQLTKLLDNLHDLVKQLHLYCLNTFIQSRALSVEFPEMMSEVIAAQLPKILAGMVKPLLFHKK
Sequence of Cytochrome P450 2D6 (Homo sapiens) (P10635 whole entry, looked up): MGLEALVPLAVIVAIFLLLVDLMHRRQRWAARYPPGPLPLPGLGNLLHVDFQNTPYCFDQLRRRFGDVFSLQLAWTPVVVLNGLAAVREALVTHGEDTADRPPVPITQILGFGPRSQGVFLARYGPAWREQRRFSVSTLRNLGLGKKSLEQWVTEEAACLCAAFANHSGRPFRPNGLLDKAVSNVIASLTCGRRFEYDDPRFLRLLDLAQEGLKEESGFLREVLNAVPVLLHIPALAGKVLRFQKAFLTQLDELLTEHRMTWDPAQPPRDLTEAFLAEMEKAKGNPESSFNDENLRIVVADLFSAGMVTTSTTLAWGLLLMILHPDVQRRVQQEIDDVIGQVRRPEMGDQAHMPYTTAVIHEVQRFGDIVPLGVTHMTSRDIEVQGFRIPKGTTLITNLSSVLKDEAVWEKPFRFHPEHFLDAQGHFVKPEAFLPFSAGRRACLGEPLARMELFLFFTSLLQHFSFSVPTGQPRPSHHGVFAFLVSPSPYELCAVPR
Sequence of Thyrotropin-releasing hormone receptor (Homo sapiens) (P34981 whole entry, looked up): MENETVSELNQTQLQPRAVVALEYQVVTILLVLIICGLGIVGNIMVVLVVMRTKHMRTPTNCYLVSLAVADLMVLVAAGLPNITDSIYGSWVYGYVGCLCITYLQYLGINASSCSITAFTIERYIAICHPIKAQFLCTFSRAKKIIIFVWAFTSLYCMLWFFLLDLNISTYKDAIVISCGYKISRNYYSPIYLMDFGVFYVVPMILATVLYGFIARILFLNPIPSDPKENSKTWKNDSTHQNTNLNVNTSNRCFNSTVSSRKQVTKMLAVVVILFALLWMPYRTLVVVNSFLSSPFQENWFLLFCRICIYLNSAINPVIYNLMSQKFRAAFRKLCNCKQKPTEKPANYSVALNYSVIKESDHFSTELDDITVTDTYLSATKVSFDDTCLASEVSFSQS
Sequence of Nuclear receptor subfamily 1 group I member 2 (Rattus norvegicus) (Q9R1A7 whole entry, looked up): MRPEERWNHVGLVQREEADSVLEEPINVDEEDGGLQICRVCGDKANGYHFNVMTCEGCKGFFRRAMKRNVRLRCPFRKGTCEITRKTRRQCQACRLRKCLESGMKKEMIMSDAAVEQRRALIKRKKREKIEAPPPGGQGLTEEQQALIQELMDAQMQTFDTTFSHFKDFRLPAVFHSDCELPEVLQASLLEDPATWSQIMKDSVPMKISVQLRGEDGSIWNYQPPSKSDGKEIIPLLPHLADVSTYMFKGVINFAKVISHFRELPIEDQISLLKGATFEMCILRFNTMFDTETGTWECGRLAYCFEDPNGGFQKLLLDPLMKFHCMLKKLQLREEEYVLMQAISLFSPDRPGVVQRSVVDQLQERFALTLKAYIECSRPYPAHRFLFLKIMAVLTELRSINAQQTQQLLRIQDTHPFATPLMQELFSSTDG

Consider `CNc1ccc([N+](=O)[O-])cc1`, for which the Potency in [1] is 34.4 µM (active); in assay [3] it was 54.6 µM (active); in assay [11] it was 43.4 µM (active); in assay [13], 48.7 µM (active); in assay [15], 30.7 µM (active); in assay [16], 54.6 µM (active). Moreover, the Potency result in assay [2], in assay [4], in [5], in [6], in [7] and in assay [8] was “inactive” in each case. Moreover, the Potency entry in assay [9], in [12] and in [14] was “inactive” throughout. In addition, the result in assay [10] was inactive.

Take `O=C(O)Cc1ccccc1Nc1c(Cl)cccc1Cl`: the Potency result in assay [1], in assay [2], in assay [3], in assay [4], in assay [5] and in assay [6] was “inactive” in each case. Also, the Potency entry in assay [7], in assay [8], in [9], in assay [11], in [12] and in assay [13] was “inactive” each time. The Potency entry in [14], in assay [16] and in assay [17] was “inactive” in each case. In assay [10], the compound was called inactive.

As to `OCC(F)(F)F`, the Potency result in [1], in assay [2], in assay [3], in [4], in assay [5] and in assay [6] was “inactive” in each case. Besides, the Potency result in assay [7], in [8], in assay [9], in assay [11], in [12] and in assay [13] was “inactive” each time. The Potency entry in [14], in assay [15], in assay [16] and in [17] was “inactive” in each case. Also, the compound was classed as inactive in assay [10].

With `OC[C@H]1O[C@H](O[C@H]2O[C@H](CO)[C@@H](O)[C@H](O)[C@H]2O)[C@H](O)[C@@H](O)[C@@H]1O`, the Potency entry in [1], in assay [2], in [3], in [4], in assay [5] and in assay [6] was “inactive” in each case. The Potency entry in assay [7], in assay [8], in assay [9], in [11], in assay [12] and in [13] was “inactive” each time. Also, the Potency entry in assay [15] and in [16] was “inactive” in each case. In addition, in assay [10], the compound was classed as inactive.

Turning to `CCOc1ccc2ccccc2c1C(=O)N[C@@H]1C(=O)N2[C@@H]1SC(C)(C)[C@@H]2C(=O)O`, the Potency entry in [1], in assay [2], in assay [3], in assay [4], in assay [5] and in assay [6] was “inactive” throughout. In addition, the Potency result in assay [7], in [8], in assay [9], in assay [11], in assay [12] and in assay [13] was “inactive” in each case. The Potency result in [14], in assay [15], in assay [16], in assay [19], in [20] and in [17] was “inactive” throughout. In addition, in assay [10], the compound was classed as inactive. In addition, the max activation in [18] is -0.231%.

Take `Cc1nc2n(c(=O)c1CCN1CCC(c3noc4cc(F)ccc34)CC1)CCCC2`: the Potency result in assay [1], in assay [2], in [3], in assay [4], in [5] and in assay [6] was “inactive” throughout. Besides, the Potency result in assay [7], in assay [8], in [9], in [11], in [12] and in assay [13] was “inactive” each time. Besides, the Potency result in assay [14] and in assay [16] was “inactive” throughout. In assay [10], the result was inactive. The Potency in assay [17] was 2.19 µM (active).

Turning to `CCOC(=O)Cn1cccc1-c1nc(-c2ccc(OC)cc2)c(-c2ccc(OC)cc2)s1`, the Potency result in assay [1], in [2], in [3], in [4], in assay [5] and in [6] was “inactive” throughout. For the same compound, the Potency entry in [7], in [8], in [9], in [11], in assay [12] and in assay [13] was “inactive” throughout. Moreover, the Potency entry in assay [14] was “inactive”. Moreover, in assay [10], the result was inactive.
